High-throughput results as filed in PubChem BioAssay.
Anaer choline gr: inhibitors of anaerobic choline-dependent gram-negative bacterial growth. Gram-negative bacterium anaerobic choline minimal medium, absorbance growth; hits give low values. calls only. actives 0.2% (n = 55,000). AID 1963822; call rule not given here
Large screens that a line does not name were inactive. The sample as a whole holds a higher share of hits than the screen did.

O=C(Oc1ccc([N+](=O)[O-])cc1)N1CCC(C(O)(c2ccc3c(c2)OCO3)c2ccc3c(c2)OCO3)CC1	none
CN1C2CCC1CC(OC(c1ccccc1)c1ccc(Cl)cc1)C2 (stereo unspecified)	Anaer choline gr active
c1ccc(OC[C@@H]2CCCN3CCCCC23)nc1 (stereo partly specified)	none
O=C(Cc1cccc(F)c1)N1CCN(Cc2noc(-c3ccccc3)n2)CC1	none
Clc1ccc(C(OCCN2CCCCC2)c2ccccc2)cc1 (stereo unspecified)	none
CC(C)Cn1ccnc(N2CCN(C)CC2)c1=O	none
O=[N+]([O-])C=Cc1ccc2c(c1)OCO2	Anaer choline gr active
O=[N+]([O-])/C=C/c1ccc2c(c1)OCO2	none
COc1ccccc1NC(=O)CN1CC=C(c2cnn(C)c2)CC1	none
CN1C2CCC1CC(OC(c1ccccc1)c1ccccc1N)C2 (stereo unspecified)	none
